This is an account of results in PubChem BioAssay (NCATS).

The target in test [1] is Cytochrome P450 2C9 (Homo sapiens) (UniProt P11712). Nature of the test: qHTS Assay for Inhibitors and Substrates of Cytochrome P450 2C9 (AID 883). Also: potency is read from the fitted curve at half-maximal effect; nearly all actives have a fitted effect of over 60% in size. Summed up: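 A luminogenic readout tracked human CYP2C9 (10nM) converting deoxyluciferin (100uM, at KM) in 25mM KPO4 during 60 min at 37C with regenerated NADPH. Values normalized to 57uM sulphaphenazole as complete inhibition.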

For test [2], the target named is Cytochrome P450 2D6 (Homo sapiens) (UniProt P10635). The experiment in a line: qHTS Assay for Inhibitors and Substrates of Cytochrome P450 2D6 (AID 891). Also: nearly all actives have a fitted effect of over 60% in size. Also: potency is read from the fitted curve at half-maximal effect. Summed up: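 Luminescent read-out of luciferin formed by 5 nM human CYP2D6 demethylating 30 uM Luciferin-ME EGE (Km level) over 60 min at room temperature after NADPH regeneration addition. Data normalized to full inhibition by 1.43 uM quinidine.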
For orientation: In qHTS, concentration-response curves come from the screen itself.

Test [3] has as its target Cytochrome P450 2C19 (Homo sapiens) (UniProt P33261). The experiment in a line: qHTS Assay for Inhibitors and Substrates of Cytochrome P450 2C19 (AID 899). Also: nearly all actives have a fitted effect of over 60% in size. Also: potency is read from the fitted curve at half-maximal effect. Summed up:
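NADPH-dependent conversion of Luciferin-H EGE (10uM, at KM) by 5nM enzyme in 50mM KPO4, 60 min at 37C following 10 min compound preincubation. Stopped with luciferin detection buffer; luminescence read after 20 min.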

Test [4] is described as follows: qHTS Assay for Identification of Small Molecule Agonists for Thrombopoietin (TPO) Signaling Pathway (AID 917). Also: % is scaled to controls: 0 for no effect and ±100 for the full control effect. Summed up: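 Human TPO receptor–transfected Ba/F3 cells (murine, IL-3-dependent) in IL-3-deficient medium; compounds plus TPO at EC50, 26 pM final; 24 hrs, 37 C; GpIIb-luciferase luminescence after 10 min RT detection.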
In test [5] the target is Pyruvate kinase (Leishmania mexicana) (UniProt Q27686). Nature of the test: qHTS Validation Assay for Inhibitors of Leishmania Mexicana Pyruvate Kinase (AID 945).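 Also: 0% = DMSO only neutral control wells.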 In short, it runs like this: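 An endpoint luciferase assay: 0.2 nM LmPYK E451W turns over 0.5 mM PEP with 0.1 mM ADP for 1 h at room temperature, pH 7.2, before PKLight addition. Values are normalized to DMSO-only wells.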

The target in test [6] is Pyruvate kinase PKM (Homo sapiens) (UniProt P14618). The experiment in a line: qHTS Assay for Activators of Human Muscle Pyruvate Kinase (AID 954; active = well fitted curve in the direction sought with a large enough effect, not every such curve was filed as active;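 also: 0% = uninhibited enzyme and -100% = no enzyme or full thiadiazolimine inhibition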). In short, it runs like this:
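ATP production by PKM2 detected via luciferase luminescence after 1 h room-temperature reaction (0.1 nM enzyme, PEP at Km 0.5 mM, ADP 0.1 mM, pH 7.2 imidazole buffer). Inhibition scaled to no-enzyme control; activation referenced to 0.3 nM enzyme wells.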

In test [7] the target is Alpha-galactosidase A (Homo sapiens) (UniProt P06280). The experiment in a line: Counterscreen for Glucocerebrosidase Inhibitors: qHTS Assay for Human alpha-Galactosidase at pH 4.5 (AID 992). Also: 0% is about no effect. Summed up:
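Fluorogenic 1536-well qHTS at pH 4.5 (citrate, Tween-20): 2 nM enzyme, 80 uM 4-MU-alpha-galactoside, 20 min room temperature, NaOH/glycine stop. Titration 0.7 nM to 77 uM, data normalized to no-enzyme and full-activity controls, Hill-fitted AC50.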
(In general: Counterscreens check selectivity or assay interference.)

Test [8] concerns the target alpha-glucosidase (Oryza sativa, rice) (UniProt Q653V4). The experiment in a line: Counterscreen for Glucocerebrosidase Inhibitors: qHTS Assay for Rice alpha-Glucosidase at pH 5.0 (AID 997).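 Also: 0% = full activity with enzyme and -100% = basal without enzyme.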 Summed up:
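Endpoint fluorogenic assay at pH 5.0: compounds (0.7 nM to 77 uM) titrated against 4 nM rice enzyme and 400 uM 4-MU-alpha-glucoside for 20 min at room temperature; NaOH/glycine stop, read ex 365/em 440 nm, Hill-fitted AC50.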

Test [9] addresses RecQ-like DNA helicase BLM (Homo sapiens) (UniProt P54132). Nature of the test: qHTS Validation Assay for Inhibitors of Bloom's syndrome helicase (BLM) (AID 2364).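 Also: plate controls were DMSO vehicle for no effect and enzyme-free control for full effect.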 Summed up: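 BLM 50 nM in 25 mM Tris-HCl pH 8.0, 5 mM NaCl, 2 mM MgCl2, 1 mM DTT, 0.01% Tween-20, 2.5 ug/ml poly(dI-dC); 15 min cpd preinc, RT. Start: 200 nM forked DNA + 2 mM ATP (final). TAMRA read, 2 reads 2 h apart.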

Test [10] can be described thus: Validation screen for small molecules that induce DNA re-replication in MCF 10A normal breast cells (AID 463097). Also: 0% is about no effect; nearly all actives have a fitted effect of over 60% in size. Summed up: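 Following 48 hr compound incubation (37 C, 5% CO2), MCF 10A cells receive Hoechst for 40 min at 37 C. Nuclei are then scanned (excitation 405 nm, emission 500-530 nm) for total fluorescence intensity.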
For test [11], the target named is M-phase phosphoprotein 8 (Homo sapiens) (UniProt Q99549). Nature of the test: qHTS Validation Assay for Inhibitors for MPP8 Chromodomain Interactions with Methylated Histone Tails (AID 488949).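 Also: 50 nM MPP8 with 50 nM peptide preformed then compounds added for 30 min; AlphaScreen signal from MPP8 chromodomain bound to biotinylated H3K9me3 peptide; top concentration of the series differs between compounds; % is scaled to controls: 0 for no effect and ±100 for the full control effect; nearly all actives have a fitted effect of over 55% in size.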 Summed up:
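Chemiluminescent proximity assay: histidine-tag capture via nickel acceptor beads, biotin peptide via streptavidin donor beads. Protein and peptide each at 50 nM, pH 7.4, with 30 min incubations at room temperature for complex formation, compound exposure and bead binding.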

The nature of test [12]: AP1 Signaling Pathway (AID 357; active = well fitted curve in either direction with a large enough effect, not every such curve was filed as active;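 also: ME-180 reporter cells stimulated with EGF at its EC50 level; % is scaled to controls: 0 for no effect and ±100 for the full control effect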). Conditions: ME-180 AP-1-bla reporter, EGF-induced, beta-lactamase ratio, 5 h; at 7.69 µM (top of the series) unless noted. In short, it runs like this:
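Cells are seeded overnight, exposed to compound titrations and an EC50 level of EGF for 5 hours at 37 °C, then loaded with CCF4 dye for 2.5 hours. Beta-lactamase activity under the AP-1 element is read as a blue/green ratio.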

The nature of test [13]: NFAT Signaling Pathway (AID 444; active = well fitted curve in either direction with a large enough effect, not every such curve was filed as active;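 also: carbachol stimulus at about its EC50 of 1 µM final; % is scaled to controls: 0 for no effect and ±100 for the full control effect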). The settings on record: Jurkat NFAT-bla M1, carbachol, beta-lactamase ratio, 5 h; at 7.69 µM (top of the series) unless noted. In short, it runs like this: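 Jurkat cells carrying an NFAT-driven β-lactamase reporter and co-transfected muscarinic M1 receptor were treated with compound plus carbachol (1 uM final, an EC50 level) for 5 h at 37 °C. CCF4 loading followed for 1 h at RT; 460/530 nm ratio gave %activity.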

Test [14] in a line: Stat Signaling Pathway (AID 446; active = well fitted curve in either direction with a large enough effect, not every such curve was filed as active;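 also: ME-180 cervical cancer cells given 40 pM IL-6 alongside compound; SIE-controlled beta-lactamase reporter measured as 460/530 nm FRET emission ratio; % is scaled to controls: 0 for no effect and ±100 for the full control effect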). The settings on record: ME-180 (cervical carcinoma) SIE beta-lactamase reporter, IL-6 stimulated, 5 h; at 7.69 µM (top of the series) unless noted. In short, it runs like this: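 FRET read-out (405 nm excitation, 460/530 nm emission) of a beta-lactamase reporter under a STAT-inducible element in ME-180 cervical carcinoma cells. Cells with compound receive 40 pM IL-6 for 5 h. Values are normalised to AC90 stimulation and AC90 JAK-inhibitor controls.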

A short description of test [15]: Confirmation and Secondary Assay for Modulators of Hemoglobin Beta Chain Splicing at IVS2 654 locus (AID 910).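 Also: per-well total GFP intensity by laser scanning cytometry after 2-day treatment; % of control where 0% means no effect.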 Summed up:
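HeLa cells stably carrying EGFP interrupted by mutant beta-globin IVS2-654 intron (CMV-driven) were treated with compound for 2 days at 37C; corrected splicing was scored as total peak GFP intensity per well (488 nm excitation, 500-520 nm emission).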

Test [16] is described as follows: Confirmation and Secondary Assay for Modulators of Hemoglobin Beta Chain Splicing at IVS2 705 locus (AID 930).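 Also: HeLa cells stably expressing the EGFP-705 splicing reporter; GFP fluorescence per well restored by corrected splicing of the IVS2-705 intron in EGFP; % of control where 0% means no effect.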 In short, it runs like this:
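Per-well GFP, captured at 1 x 8 µm resolution with 488 nm excitation, served as the read-out for HeLa EGFP-705 cells incubated 2 days with test compound versus DMSO.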

Test [17] has as its target Rap guanine nucleotide exchange factor 3 (Homo sapiens) (UniProt O95398). The experiment in a line: Confirmatory qHTS for antagonist of cAMP-regulated guanine nucleotide exchange factor 3 (EPAC1) (AID 1645880).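 Also: plate controls were DMSO only for no effect and full effect of the ATA control for full effect; nearly all actives have a fitted effect of over 55% in size.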 Summed up:
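Released BODIPY-GDP fluoresces less than Rap1-bound BODIPY-GDP; the signal is followed at 480/540 nm at 5-min intervals over 30 min, after 5 min at room temperature. Reactions contain 100 nM EPAC1, 250 nM RAP1B-BODIPY-GDP and 50 uM GDP; results are normalized to ATA and DMSO.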

Test [18] shares this target. Nature of the test: Confirmatory qHTS for agonist of cAMP-regulated guanine nucleotide exchange factor 3 (EPAC1) (AID 1645881).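 Also: EPAC1 catalysed release of BODIPY-GDP from Rap1B seen as fluorescence loss; 100% = effect of cAMP agonist control; nearly all actives have a fitted effect of over 75% in size.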
In test [19] the target is Rap guanine nucleotide exchange factor 4 (Homo sapiens) (UniProt Q8WZA2). The experiment in a line: Confirmatory qHTS for agonist of cAMP-regulated guanine nucleotide exchange factor 4 (EPAC2) (AID 1645884).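 Also: nucleotide exchange releases bodipy-GDP from Rap1 and this lowers its fluorescence; % is scaled to controls: 0 for no effect and ±100 for the full control effect; nearly all actives have a fitted effect of over 65% in size.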
Test [20] shares this target. The experiment in a line: Confirmatory qHTS for antagonist of cAMP-regulated guanine nucleotide exchange factor 4 (EPAC2) (AID 1645885). Also: % is scaled to controls: 0 for no effect and ±100 for the full control effect; nearly all actives have a fitted effect of over 25% in size.

SMILES strings stand for the structures. Several values for one entry are separate records, joined by “and”; a condition that tells them apart may be missing. Identical values can stand only once. Records with an inconclusive call do not appear. The source holds several records for some structures; these can differ, active in one and inactive in another. Activity calls are given as the source filed them. Unless noted, calls follow the shape of the dose curve; as a rule, active = well fitted curve in the direction sought with a large enough effect; inconclusive = small, poorly fitted or top-dose-only effect, or another doubt; inactive = no such curve, though single readings can be large; an effect the other way counts as inactive or inconclusive.

Sequence of Cytochrome P450 2D6 (Homo sapiens) (P10635 whole entry, looked up): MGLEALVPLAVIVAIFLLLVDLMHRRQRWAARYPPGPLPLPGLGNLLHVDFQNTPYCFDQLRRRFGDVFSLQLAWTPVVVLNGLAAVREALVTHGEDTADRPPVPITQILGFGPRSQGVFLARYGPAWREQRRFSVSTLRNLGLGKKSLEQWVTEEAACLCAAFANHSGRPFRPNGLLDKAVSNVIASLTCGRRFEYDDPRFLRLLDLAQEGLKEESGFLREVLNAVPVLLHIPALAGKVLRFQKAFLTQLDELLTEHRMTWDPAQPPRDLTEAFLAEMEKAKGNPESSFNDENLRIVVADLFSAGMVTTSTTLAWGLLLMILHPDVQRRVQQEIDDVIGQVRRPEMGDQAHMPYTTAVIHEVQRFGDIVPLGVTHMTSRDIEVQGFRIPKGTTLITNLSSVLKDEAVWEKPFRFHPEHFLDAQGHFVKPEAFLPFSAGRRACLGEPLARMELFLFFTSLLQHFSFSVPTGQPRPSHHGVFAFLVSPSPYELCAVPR
Sequence of Rap guanine nucleotide exchange factor 4 (Homo sapiens) (Q8WZA2 whole entry, looked up): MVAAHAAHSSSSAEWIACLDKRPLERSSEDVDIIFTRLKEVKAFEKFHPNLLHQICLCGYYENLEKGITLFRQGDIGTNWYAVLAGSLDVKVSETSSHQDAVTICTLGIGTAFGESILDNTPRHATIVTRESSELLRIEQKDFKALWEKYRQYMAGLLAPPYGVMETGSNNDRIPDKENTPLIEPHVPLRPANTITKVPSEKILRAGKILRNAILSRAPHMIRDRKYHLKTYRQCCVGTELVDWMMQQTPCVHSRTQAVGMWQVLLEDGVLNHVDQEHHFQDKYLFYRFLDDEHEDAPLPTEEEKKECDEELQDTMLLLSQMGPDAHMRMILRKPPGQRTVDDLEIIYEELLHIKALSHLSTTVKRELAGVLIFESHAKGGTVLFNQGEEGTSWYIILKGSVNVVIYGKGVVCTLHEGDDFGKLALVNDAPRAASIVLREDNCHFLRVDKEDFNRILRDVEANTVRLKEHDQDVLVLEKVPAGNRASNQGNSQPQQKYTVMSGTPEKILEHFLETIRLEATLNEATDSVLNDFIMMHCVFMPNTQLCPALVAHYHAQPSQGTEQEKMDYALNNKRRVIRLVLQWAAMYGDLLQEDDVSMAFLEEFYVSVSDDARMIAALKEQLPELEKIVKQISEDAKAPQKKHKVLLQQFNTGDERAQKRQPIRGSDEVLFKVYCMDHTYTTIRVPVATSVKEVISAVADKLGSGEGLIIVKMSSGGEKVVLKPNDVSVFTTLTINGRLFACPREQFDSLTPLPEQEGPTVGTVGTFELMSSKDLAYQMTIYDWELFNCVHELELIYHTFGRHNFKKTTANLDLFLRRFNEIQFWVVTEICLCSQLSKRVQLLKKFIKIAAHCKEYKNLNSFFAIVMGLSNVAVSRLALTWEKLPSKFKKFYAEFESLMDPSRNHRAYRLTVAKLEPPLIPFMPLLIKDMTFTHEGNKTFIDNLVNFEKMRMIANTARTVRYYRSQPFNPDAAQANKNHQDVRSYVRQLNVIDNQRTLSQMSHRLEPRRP
Sequence of Cytochrome P450 2C19 (Homo sapiens) (P33261 whole entry, looked up): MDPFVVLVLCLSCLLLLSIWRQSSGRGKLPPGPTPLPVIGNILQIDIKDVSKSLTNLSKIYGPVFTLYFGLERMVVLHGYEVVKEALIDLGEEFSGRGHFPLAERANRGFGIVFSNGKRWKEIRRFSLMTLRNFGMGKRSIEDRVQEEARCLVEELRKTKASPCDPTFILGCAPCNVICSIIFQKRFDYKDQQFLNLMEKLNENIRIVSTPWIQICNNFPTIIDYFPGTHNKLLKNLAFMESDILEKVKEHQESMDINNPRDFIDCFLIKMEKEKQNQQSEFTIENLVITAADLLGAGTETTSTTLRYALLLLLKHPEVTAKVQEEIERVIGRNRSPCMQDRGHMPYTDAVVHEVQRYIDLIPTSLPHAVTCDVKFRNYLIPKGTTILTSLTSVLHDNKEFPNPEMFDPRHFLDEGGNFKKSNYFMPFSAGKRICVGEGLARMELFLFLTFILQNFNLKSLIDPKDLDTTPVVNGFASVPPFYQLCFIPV
Sequence of Rap guanine nucleotide exchange factor 3 (Homo sapiens) (O95398 whole entry, looked up): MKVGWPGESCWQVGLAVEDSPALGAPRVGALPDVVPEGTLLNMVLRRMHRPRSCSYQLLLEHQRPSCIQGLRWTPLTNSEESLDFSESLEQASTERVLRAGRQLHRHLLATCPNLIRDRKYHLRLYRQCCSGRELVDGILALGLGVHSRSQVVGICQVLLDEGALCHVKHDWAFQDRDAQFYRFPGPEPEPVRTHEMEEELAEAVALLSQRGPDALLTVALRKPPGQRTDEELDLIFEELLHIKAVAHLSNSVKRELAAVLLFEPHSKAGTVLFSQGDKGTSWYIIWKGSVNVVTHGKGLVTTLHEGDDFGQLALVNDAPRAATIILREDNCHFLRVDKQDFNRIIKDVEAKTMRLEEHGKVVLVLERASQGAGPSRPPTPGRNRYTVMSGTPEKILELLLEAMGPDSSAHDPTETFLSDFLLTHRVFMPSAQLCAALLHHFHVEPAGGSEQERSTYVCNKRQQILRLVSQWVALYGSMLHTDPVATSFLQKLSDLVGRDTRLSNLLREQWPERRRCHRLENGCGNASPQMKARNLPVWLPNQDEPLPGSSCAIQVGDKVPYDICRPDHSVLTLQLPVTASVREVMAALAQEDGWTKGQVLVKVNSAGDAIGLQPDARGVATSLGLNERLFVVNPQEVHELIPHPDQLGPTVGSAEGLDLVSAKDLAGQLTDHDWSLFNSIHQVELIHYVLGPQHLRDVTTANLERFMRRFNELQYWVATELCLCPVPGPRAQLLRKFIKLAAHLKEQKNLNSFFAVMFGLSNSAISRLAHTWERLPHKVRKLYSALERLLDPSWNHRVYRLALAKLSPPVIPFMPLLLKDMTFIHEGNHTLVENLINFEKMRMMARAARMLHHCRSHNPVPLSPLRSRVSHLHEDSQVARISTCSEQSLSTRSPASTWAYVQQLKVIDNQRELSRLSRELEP
Sequence of Cytochrome P450 2C9 (Homo sapiens) (P11712 whole entry, looked up): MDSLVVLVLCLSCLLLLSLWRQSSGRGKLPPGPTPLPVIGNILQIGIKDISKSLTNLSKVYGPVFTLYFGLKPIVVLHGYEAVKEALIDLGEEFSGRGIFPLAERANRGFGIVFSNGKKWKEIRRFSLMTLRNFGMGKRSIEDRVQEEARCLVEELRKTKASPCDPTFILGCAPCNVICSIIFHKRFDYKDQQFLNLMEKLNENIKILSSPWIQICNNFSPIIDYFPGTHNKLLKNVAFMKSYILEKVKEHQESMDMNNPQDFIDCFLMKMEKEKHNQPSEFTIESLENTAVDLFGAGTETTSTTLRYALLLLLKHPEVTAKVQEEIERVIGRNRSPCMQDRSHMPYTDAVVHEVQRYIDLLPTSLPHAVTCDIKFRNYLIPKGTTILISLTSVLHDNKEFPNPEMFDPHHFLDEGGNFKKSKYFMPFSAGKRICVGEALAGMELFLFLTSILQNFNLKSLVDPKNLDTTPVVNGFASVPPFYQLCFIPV
Sequence of Pyruvate kinase (Leishmania mexicana) (Q27686 2-499 E452W): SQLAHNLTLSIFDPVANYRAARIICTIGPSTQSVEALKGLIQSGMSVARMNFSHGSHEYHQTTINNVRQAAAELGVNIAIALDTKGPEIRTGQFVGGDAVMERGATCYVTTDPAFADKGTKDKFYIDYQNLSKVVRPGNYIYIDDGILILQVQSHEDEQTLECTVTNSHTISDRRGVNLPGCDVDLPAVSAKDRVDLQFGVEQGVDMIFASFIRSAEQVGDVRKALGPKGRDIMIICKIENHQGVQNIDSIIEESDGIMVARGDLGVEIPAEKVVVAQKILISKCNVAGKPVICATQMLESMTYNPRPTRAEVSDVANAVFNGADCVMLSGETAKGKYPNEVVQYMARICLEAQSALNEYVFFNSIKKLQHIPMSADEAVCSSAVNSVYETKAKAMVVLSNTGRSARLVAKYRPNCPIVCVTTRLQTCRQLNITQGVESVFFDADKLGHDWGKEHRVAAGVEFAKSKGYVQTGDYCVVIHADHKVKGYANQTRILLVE
Sequence of Pyruvate kinase PKM (Homo sapiens) (P14618 whole entry, looked up): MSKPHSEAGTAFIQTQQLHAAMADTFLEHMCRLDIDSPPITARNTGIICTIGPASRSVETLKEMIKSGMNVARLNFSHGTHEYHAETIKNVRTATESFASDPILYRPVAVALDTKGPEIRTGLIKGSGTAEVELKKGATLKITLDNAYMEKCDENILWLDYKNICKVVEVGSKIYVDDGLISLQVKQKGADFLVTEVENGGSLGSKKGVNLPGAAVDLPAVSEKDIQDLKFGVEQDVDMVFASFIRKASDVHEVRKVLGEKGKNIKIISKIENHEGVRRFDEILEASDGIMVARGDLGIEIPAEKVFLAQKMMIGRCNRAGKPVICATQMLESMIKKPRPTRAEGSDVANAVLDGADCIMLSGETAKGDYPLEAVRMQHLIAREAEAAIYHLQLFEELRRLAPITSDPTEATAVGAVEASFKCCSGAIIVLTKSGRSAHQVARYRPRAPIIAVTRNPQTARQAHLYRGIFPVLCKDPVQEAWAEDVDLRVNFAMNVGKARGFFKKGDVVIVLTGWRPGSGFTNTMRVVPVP
Sequence of Alpha-galactosidase A (Homo sapiens) (P06280 whole entry, looked up): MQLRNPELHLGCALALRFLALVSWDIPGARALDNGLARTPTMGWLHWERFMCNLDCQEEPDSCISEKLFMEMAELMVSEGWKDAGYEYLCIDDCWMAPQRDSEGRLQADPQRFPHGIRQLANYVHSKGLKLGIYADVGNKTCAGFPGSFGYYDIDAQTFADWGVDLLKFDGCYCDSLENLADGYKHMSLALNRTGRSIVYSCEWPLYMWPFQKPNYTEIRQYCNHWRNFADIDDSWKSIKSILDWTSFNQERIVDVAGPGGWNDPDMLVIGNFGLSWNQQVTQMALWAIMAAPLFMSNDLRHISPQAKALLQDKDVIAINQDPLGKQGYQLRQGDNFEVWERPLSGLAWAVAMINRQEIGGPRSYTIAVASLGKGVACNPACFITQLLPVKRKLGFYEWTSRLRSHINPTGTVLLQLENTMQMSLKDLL

For the molecule `CN(CCOc1ccc(C[C@H](Nc2ccccc2C(=O)c2ccccc2)C(=O)O)cc1)c1ccccn1`, the Potency in test [1] is 10 µM (active); in [2] it was “inactive and 31.6 nM (active)”; in test [3], “inactive and 3.98 µM (active)”. Further, the result in test [4], in test [6], in test [7] and in test [8] was inactive. The Potency entry in test [5] was “inactive”.
On to `C[C@H]1CC2[C@@H]3CCC4=CC(=O)C=C[C@]4(C)[C@@]3(F)[C@@H](O)C[C@]2(C)[C@@]1(O)C(=O)CO` (stereo not given in full), for which the Potency result in [9] and in test [11] was “inactive” in each case. The call in [10] was inactive.
Consider `C[C@@]12C(=O)OC(=O)[C@]1(C)[C@H]1CC[C@@H]2O1`, for which the values for the activity change, negative = inhibition in [12] and in test [13] were -102% [at 17.2 µM] (active) and -99.7% [at 17.2 µM] (active), respectively. Further, the activity, negative = inhibition in test [14] is -85.9% [at 17.2 µM] (active).
With `C=C1CCC2[C@](C)(CO)C(O)CC[C@]2(C)C1C/C=C1/C(=O)OCC1O` (stereo not given in full), the result in [15] and in test [16] was inactive.
For `CC(/C=C1\SC(=S)N(CC(=O)O)C1=O)=C\c1ccccc1`, the Potency result in [17] and in test [20] was “inactive” each time. In addition, the call in test [18] and in test [19] was inactive.
